Hit rate of the full screen: of about 290,000 compounds, about 2,600 (0.9%) were called active. For the sample, actives were picked, then their nearest neighbours and some compounds at random. A number with no mark means an inactive call.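 How the source made its calls: active means inhibition above the mean of all tested compounds plus 3 SD, cutoff set per screening run (cut at about 7.5% in these data); inactive means the rest.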

The assay has as its system VIM-2 metallo-beta-lactamase (Pseudomonas aeruginosa). Description: inhibition of VIM-2 nitrocefin hydrolysis – biochemical, epi-absorbance readout, Pseudomonas aeruginosa enzyme, primary screen (AID 1527).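 Further: red hydrolysis product quenches plate fluorescence so inhibitors raise well fluorescence; 0% = enzyme with DMSO and 100% = DMSO without enzyme.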 The settings on record: purified VIM-2, nitrocefin hydrolysis, epi-absorbance fluorescence; at 5.6 µM; active compounds read high.
As to `CC(C)n1c(COc2ccccc2)nc2ccccc21`, the inhibition (commonly the drop in the measured response relative to a control, in per cent) is -2.15%. `CCOC(=O)N1CCN(S(=O)(=O)N2CCCC(C(=O)NCCCN3CCC(C)CC3)C2)CC1` (stereo not drawn): the inhibition is -0.26%. In the case of `COc1cc(/C=C2\CCCc3c2nc2ccccc2c3C(=O)O)cc(Cl)c1O`, the inhibition was 2.46%.

Take `CN1CCN(Cc2c(O)ccc3c2oc(=O)c2ccccc23)CC1`: the inhibition is 12% (active).

For `Cc1ccccc1OCCOc1ccc([N+](=O)[O-])cc1/C=N/n1cnnc1`, the inhibition was -0.56%. Regarding `Cc1cc(N/N=C\c2ccc(Br)cc2)nc(-n2nc(C)cc2C)n1`, the inhibition was -1.15%. As for `CCc1ccc(N(CC(=O)NCc2cccnc2)S(=O)(=O)c2ccccc2)cc1`, the figure is -2.09%; as for `Cc1ccccc1-c1n[nH]c(=S)n1/N=C/c1ccc(-c2ccccc2Br)o1`, -6.24%; as for `O=C(Nn1c(SCc2ccc([N+](=O)[O-])cc2)nc2ccccc2c1=O)c1ccc(F)cc1`, 1.03%. Consider `Cc1cc(Cl)ccc1OCCCC(=O)NCc1ccncc1`, for which the inhibition is -1.05%.

For the molecule `Cc1ccccc1NC(=O)C1CCN(C(=O)NC2CCCCC2)CC1`, the inhibition is -1.56%.

Consider `Cc1ccc(CNC(=O)c2ccc(CS(=O)Cc3cccc(Cl)c3)o2)cc1` (stereo not drawn), for which the inhibition was -2.03%. As for `CC(=O)c1nc2ccccc2n1Cc1ccccc1`, the figure is -0.19%; as for `COc1cc(-c2cc(C(=O)OCC(=O)Nc3ccc4c(c3)OCO4)c3ccccc3n2)cc(OC)c1OC`, 2.83%; as for `CCN(CC)CCCNC(=O)c1cn(C)c2ccc(S(=O)(=O)N(C)C3CCCCC3)cc2c1=O`, 2.02%. Next, `Cc1c(C)c2c(OCC(=O)N[C@@H](C(=O)O)c3ccccc3)cc3c(c2oc1=O)CCC(C)(C)O3`: 10.8% (active); `COc1cc(NC(=O)C2=C(C)OCCS2)c(Cl)cc1C(=O)NCCN1CCN(C)CC1`: 25.9% (active). Next, `Cc1cccc(OCC(=O)NCCCNC(=O)c2ccccn2)c1`: -2.83%; `Cc1ccccc1N1CCN(CCCN2C(=O)C3CCCCN3C2=O)CC1` (stereo not drawn): 0.15%. Turning to `Cc1ccc(Cl)cc1-c1ccc(/C=N/n2cnnc2)o1`, the inhibition is 27.4% (active). Take `Cc1ccc(CN(N=Nc2nonc2N)c2nonc2N)c(C)c1`: the inhibition is -1.22%. With `CCOC(=O)C(Cc1ccc(N)cc1)N1C(=O)c2ccccc2C1=O` (stereo not drawn), the inhibition was -2.51%. As for `COc1ccc(/C=C2\CCCC3C2=NN(C(=O)c2scnc2C)C3c2ccc(OC)cc2)cc1` (stereo not drawn), the inhibition was -4.89%.

As for `Cc1ccccc1NC(=S)NC(=O)Cc1ccc(Cl)cc1`, the inhibition was -0.97%. Consider `OCCN1CCN(c2nnc(-c3ccccc3)c3ccccc23)CC1`, for which the inhibition is 1.21%. As for `CCc1nn(CC(=O)N2CCN(CC)CC2)c(=O)c2cccn12`, the figure is -0.45%; as for `CC(CC(=O)N1CCN(c2ccccc2)CC1)S(=O)(=O)c1ccc2c(c1)NC(=O)CS2` (stereo not drawn), -2.34%.

`CCN1CCN(CCNC(=O)c2ccc3c(c2)NC(=O)/C(=C\c2ccc(OC)c(OC)c2)S3)CC1`: the inhibition was 23.2% (active).

Consider `Cc1cc(Cl)nc(NC(=O)Nc2cccc(Cl)c2)n1`, for which the inhibition is 1.05%. Turning to `COc1ccc2c(c1OC)C(=O)N(c1ccc(O)cc1)C2`, the inhibition is -1.4%. Next, `Cc1cc(Cl)c2oc(C(=O)NC(C)c3ccncn3)c(C)c2c1` (stereo not drawn): -1.68%. As for `CCc1cc(=O)oc2c(C)c(OCC(=O)NCCN3CCOCC3)ccc12`, the figure is 6.89%. On to `Cc1ccc(NC(=O)c2cccnc2C(=O)Nc2ccc(C)cc2)cc1`, for which the inhibition is -0.75%.

Consider `COc1ccc(CCNC(=O)c2ccc3c(c2)NC(=O)C(N2CCOCC2)S3)cc1OC` (stereo not drawn), for which the inhibition is 0.07%. As for `Nc1cc(N)nc(SCc2cccc(F)c2)n1`, the figure is 3.79%; as for `O=C(NC(=S)Nc1ncccn1)c1ccccc1Br`, -1.46%. Next, `CN1CCC(OC(=O)COc2ccc(Cl)cc2Cl)CC1`: 4.57%. As for `CSCC[C@H](NC(=O)OC(C)(C)C)C(=O)N/N=C/c1cc2ccc(C)cc2nc1Cl`, the figure is 0.5%; as for `Cc1cc(C)c2c(n1)nn1c(N3CCOCC3)cc(C)nc21`, 16.1% (active); as for `Cc1ccccc1N1CCN(CCCOc2ccc3c(C)cc(=O)oc3c2)CC1`, -0.43%.

Consider `CCN(CC)CCCNC(=O)c1c(O)c2cc(F)cc3c2n(c1=O)C(C)CC3` (stereo not drawn), for which the inhibition is 8.41% (active). As to `CCOC(=O)C1(c2ccccc2)NC(c2ccc(N(C)C)cc2)C2C(=O)N(C)C(=O)C21` (stereo not drawn), the inhibition is -1.25%. Regarding `CCCn1c(SCC(=O)c2ccc3c(c2)OCCO3)nnc1C(C)C`, the inhibition was 9.77% (active).

As to `Cc1cccc(-c2nc(Nc3ccc(O)cc3)c3ccccc3n2)c1`, the inhibition is -0.38%.

As for `Cc1nnc(SCC(=O)Nc2cccc(N)c2)n1-c1ccccc1`, the inhibition is -2.64%. Turning to `NC(N)=Nc1nc(-c2ccccc2)c2cc(Cl)ccc2n1`, the inhibition is 9.54% (active). Next, `Cc1cc(OCCCCOc2ccc(C#N)cc2)ccc1[N+](=O)[O-]`: -2.44%; `Cc1cc(C)c2nc3nc(C)cc(C)c3c(N)c2c1`: 23.4% (active); `COc1ccc(CN2CC(C(=O)NC3CCCCC3)CC2=O)cc1` (stereo not drawn): 0.64%.

Take `O=C1c2ccccc2C(=O)N1c1cccc2ccccc12`: the inhibition is -0.93%. On to `O=C(Cc1cccs1)Nc1nnc(SCc2ccc(F)cc2)s1`, for which the inhibition was 0.7%. On to `Cc1cccc(OCC(=O)NCC(=O)N/N=C/c2ccc(N(C)C)cc2)c1`, for which the inhibition was 0.77%. Regarding `COc1ccc(-c2csc3ncnc(N4CCN(S(=O)(=O)c5ccccc5C#N)CC4)c23)cc1`, the inhibition is -2%.

Regarding `COc1ccccc1N1CCN(c2nc(C)cc(=O)[nH]2)CC1`, the inhibition is -1.83%. Next, `O=C(COC(=O)c1c2c(nc3ccccc13)/C(=C\c1cccs1)CCC2)Nc1ccccc1Cl`: -4.79%. Next, `Cc1ccc(-n2c(C)cc(C(=O)CSc3nnc4ccccn34)c2C)cc1`: 1.89%. On to `Cc1nn(-c2ccccc2)c(C)c1NC(=O)COc1ccc(Cl)cc1Cl`, for which the inhibition is -1.49%. Next, `CC1CCCC(C)N1CCCNC(=O)c1cc2c(=O)n(C)c3ccccc3c2n1C` (stereo not drawn): 21.7% (active); `Cc1cc(-c2ccc(/C=N/n3cnnc3)o2)c([N+](=O)[O-])cc1C`: 41.5% (active); `COc1ccccc1/C=N\Nc1cc(C)nc(-n2nc(C)cc2C)n1`: -5.24%.

Regarding `COc1ccc(-c2nn3c(-c4ccccc4)nnc3s2)cc1OC`, the inhibition was 14.4% (active). Next, `COc1cccc2c(O)cc(=O)n(C)c12`: -2.19%; `Cc1cccn2c(=O)c(C=O)c(Nc3ccc(S(N)(=O)=O)cc3)nc12`: 19.5% (active). Next, `Cc1ccc(S(=O)(=O)N(CC(=O)NCCSC2CCCCC2)c2ccccc2F)cc1`: -2.1%. Next, `O=C(NCC(=O)N1CCN(c2ccccc2F)CC1)c1cccs1`: -3.61%; `CCOC(=O)C1(Cc2ccccc2C)CCCN(C(=O)CCc2c(C)noc2C)C1` (stereo not drawn): 0.38%.

For `O=C(CCc1ccccc1)NNC(=O)COc1ccc(Cl)cc1`, the inhibition was -4.89%.

Regarding `Cc1cc(=O)oc2c(C(=O)c3ccccc3)c(OCC(N)=O)ccc12`, the inhibition was -0.26%. As for `CCOc1cc(/C=C2\SC(N3CCCC(C)C3)=NC2=O)ccc1O` (stereo not drawn), the figure is 14.7% (active); as for `Cc1[nH]n(-c2ccccc2)c(=O)c1N=Nc1ccccc1C(=O)N1CCCCC1`, -0.74%. On to `O=C(C1CCN(S(=O)(=O)c2ccc(Br)s2)CC1)N1CCN(c2ccccc2)CC1`, for which the inhibition is -3.44%. `Cn1c(C(=O)NCCc2ccsc2)cc2c(=O)n(C)c3ccccc3c21`: the inhibition is 4.63%. `Cc1ccccc1C(=O)NC(=S)NC1CC1`: the inhibition is -2.76%. `CS(=O)(=O)Nc1ccccc1N=C(c1ccccc1)c1ccccc1`: the inhibition is -0.7%. As for `Clc1ccc(C2=CSC3=Nc4cccc5cccc(c45)N23)cc1`, the figure is 1.95%; as for `Cc1ccccc1-n1cc(CNC(=O)C2CCC(=O)N(C3CC3)C2)cn1` (stereo not drawn), -2.92%; as for `O=C(NCCCN1CCOCC1)c1ccccc1NS(=O)(=O)c1ccc(F)cc1`, -1.71%. `CC(C)(C)C(=O)CN1C2=NCCN2c2ccccc21`: the inhibition was -3.12%. As for `CN1CCN(CCCNC(=O)c2cc3c(=O)oc4ccccc4c3s2)CC1`, the figure is 7.83% (active); as for `N#Cc1cc([N+](=O)[O-])ccc1NCC1CCCO1` (stereo not drawn), -4.39%. Next, `CNC[C@H](CC1CCCCC1)NC[C@H](NCCC1CCCC1)[C@H](C)O`: 2.09%; `c1ccc(Nc2nc(N3CCOCC3)c3ccccc3n2)cc1`: -0.89%; `COc1cccc2c(=O)n(CC(=O)N3CCCCCC3)ccc12`: 1.04%. Next, `O=C(Nc1ccc(-n2ccnc2P(=O)(O)c2ccccc2)cc1)c1ccccc1Br`: 21.4% (active).

Consider `C/C(=N\Nc1ccc(S(N)(=O)=O)cc1[N+](=O)[O-])c1cccs1`, for which the inhibition is 11.9% (active).

As to `O=C(Oc1c(-c2ccco2)oc2ccccc2c1=O)c1cccnc1`, the inhibition is 0.08%. As for `Brc1ccccc1C1N=C(c2ccccc2)NO1` (stereo not drawn), the figure is -2.78%; as for `CCN(CCn1cccn1)Cc1nc(-c2ccc(C(=O)OC)cc2)no1`, 0.55%; as for `CC1CCCCC1NC(=O)CCS(=O)(=O)c1ccc2c(c1)NC(=O)CO2` (stereo not drawn), -1.17%. Next, `O=C(NCCCN1CCOCC1)c1cnn2c(-c3ccccc3)cc(-c3ccccc3)nc12`: 23.4% (active); `CCn1c(=N)c(C(=O)NCCCOC)cc2c(=O)n3cccc(C)c3nc21`: 10.5% (active); `Cc1cccc(NC(=O)C2CCCN(C(=O)NCc3ccccc3)C2)c1C` (stereo not drawn): 0.69%. As for `Cn1c(=O)c2c(nc(N3CCCCCC3)n2CC(=O)c2ccc(Br)cc2)n(C)c1=O`, the figure is -2.28%.

Values taken from PubChem BioAssay AID1527 (The Scripps Research Institute Molecular Screening Center, 2009).
